We go through 27 compounds from ChEMBL document CHEMBL4513146, “CO-ADD screening of Karazin Kharkiv National University (Ukraine) compounds”.

For experiment [1], the system named is Klebsiella pneumoniae. The settings on record: Concentration 32 ug.mL-1;; ASSAY_TEST Inhibition of Bacterial Growth; detection method Absorption (OD600); MEDIA CAMHB; plate type 384well; NBS; CORNING #3640; time 18 hr.
In experiment [2] the test system is Candida albicans. The settings on record: Concentration 32 ug.mL-1; ASSAY_TEST Inhibition of Fungal Growth; detection method Absorption (OD530).
In experiment [3] the test system is Cryptococcus neoformans. The settings on record: Concentration 32 ug.mL-1; ASSAY_TEST Inhibition of Fungal Growth; detection method Resazurin; Absorption (OD600-OD570); plate type 384well; NBS; CORNING #3640. For orientation: The colour change of resazurin is a common sign of viable cells or microbes.

Results with a measured potency or affinity are listed apart.

As for `CCOC(=O)c1ccc(NC(=O)Cn2nc3c(SC4CCCCC4)nccn3c2=O)cc1`, the Inhibition is 11.88% in experiment [1], -1.98% in experiment [2] and -30.92% in experiment [3].

For the compound `COc1ccccc1-n1ccn2c(SCC(=O)Nc3ccc(C)c(F)c3)nnc2c1=O`, the Inhibition is recorded as 8.02% in experiment [1], 2.55% in experiment [2] and -5.32% in experiment [3].

With `CCOC(=O)c1ccc(NC(=O)Cn2nc3c(N4CCOCC4)nccn3c2=O)cc1`, the figures for the Inhibition in experiment [1], in experiment [2] and in experiment [3] were 11.56%, 3.03% and -14.12%, respectively.

Regarding `COc1cccc(-c2noc(Cn3nc4ccc(-c5ccccc5)nn4c3=O)n2)c1OC`, the Inhibition in experiment [1] was 1.06%; in experiment [2] it was 2.21%; in experiment [3], -2.99%.

On to `CCOC(=O)c1cccc(NC(=O)Cn2nc3c4cc(-c5ccc(C)c(C)c5)nn4ccn3c2=O)c1`, for which the Inhibition in experiment [1] is -4.81%; in experiment [2] it was 21.87%; in experiment [3], -17.02%.

Take `CCc1nnc2c(S(=O)(=O)N(Cc3cccc(C)c3)c3ccc(C(C)C)cc3)cccn12`: the figures for the Inhibition in experiment [1], in experiment [2] and in experiment [3] were 14.47%, 4.99% and -9.13%, respectively.

Take `CCC(Sc1nnc2c(=O)n(-c3ccc(C)c(C)c3)ccn12)C(=O)Nc1cc(OC)ccc1OC` (stereo unspecified): the Inhibition in experiment [1] is reported as 5.57%; in experiment [2], 2.66%; in experiment [3], -6.72%.

`CCOC(=O)c1ccc(NC(=O)Cn2nc3c4sc(N5CCCC5)nc4ncn3c2=O)cc1`: the Inhibition in experiment [1] is listed as -7.55%; in experiment [2], 32.94%; in experiment [3], -7.69%.

On to `Cc1cc2nn(CC(=O)Nc3cc(F)ccc3C)c(=O)n2c(Nc2ccc(F)cc2)n1`, for which the Inhibition is on record as 8.72% in experiment [1], 0.87% in experiment [2] and -4.58% in experiment [3].

Regarding `Cc1cccc(C)c1NC(=O)CSc1nnc2c3cc(-c4ccc(F)cc4)nn3ccn12`, the results for the Inhibition in experiment [1], in experiment [2] and in experiment [3] were -6.3%, 4.52% and -11.19%, respectively.

As to `O=C(Cn1nc2c(SC3CCCCC3)nccn2c1=O)Nc1ccc(Br)cc1`, the Inhibition in experiment [1] was 6.54%; in experiment [2], 6.38%; in experiment [3] it was -23.31%.

With `COc1ccc(NC(=O)Cn2nc3cc(C)nc(Nc4ccc(F)cc4)n3c2=O)cc1F`, the Inhibition in experiment [1] is given as 11.33%; in experiment [2], 2.69%; in experiment [3] it was -3.63%.

As for `CCCCc1ccc(NC(=O)Cn2nc3c(Sc4ccccc4)nccn3c2=O)cc1`, the Inhibition in experiment [1] is 5.15%; in experiment [2], 28.09%; in experiment [3], -10.74%.

With `Cc1cccc(NC(=O)c2ccc3nn(CC(=O)N4CCc5ccccc5C4)c(=O)n3c2)c1`, the Inhibition in experiment [1] is -2%; in experiment [2], 12.37%; in experiment [3] it was -12.59%.

As for `CCCCn1c(=O)c2sccc2n2c(=O)n(CC(=O)c3ccc(OC)c(OC)c3)nc12`, the Inhibition in experiment [1] is listed as 19.59%; in experiment [2] it was -0.04%; in experiment [3], -27.81%.

As for `Cc1cccc(Sc2nccn3c(=O)n(CC(=O)Nc4ccc(Br)cc4C)nc23)c1`, the Inhibition in experiment [1] is 8.64%; in experiment [2], 6.35%; in experiment [3] it was -17.23%.

On to `O=C(Cn1nc2c3cc(-c4ccc(F)cc4)nn3ccn2c1=O)Nc1ccc(Br)cc1`, for which the Inhibition in experiment [1] is 2.07%; in experiment [2], 14.76%; in experiment [3], 4.1%.

Take `CCOc1ccc(NC(=O)Cn2nc3c(Sc4ccc(C)cc4C)nccn3c2=O)cc1`: the Inhibition in experiment [1] is on record as 3.27%; in experiment [2] it was 6.36%; in experiment [3], -11.66%.

For `O=c1c2sccc2n2c(=O)n(Cc3ccc(Cl)cc3)nc2n1Cc1cccs1`, the Inhibition is given as -1.66% in experiment [1], 32.28% in experiment [2] and -17.8% in experiment [3].

Regarding `Cc1ccc(-n2ccn3c(=O)n(Cc4c(F)cccc4Cl)nc3c2=O)cc1C`, the results for the Inhibition in experiment [1], in experiment [2] and in experiment [3] were 16.81%, 1.02% and -16.44%, respectively.

With `CSc1cccc(NC(=O)Cn2nc3c(SCc4ccc(Cl)cc4)nccn3c2=O)c1`, the Inhibition in experiment [1] is 7.71%; in experiment [2], 19.01%; in experiment [3], -40.36%.

As to `COc1ccc(CN(c2ccc(F)c(F)c2)S(=O)(=O)c2ccc3nncn3c2)cc1`, the results for the Inhibition in experiment [1], in experiment [2] and in experiment [3] were 12.63%, 0.74% and -4.76%, respectively.

For the compound `COc1ccccc1NC(=O)Cn1nc2c3cc(-c4ccc(Cl)cc4)nn3ccn2c1=O`, the Inhibition in experiment [1] is on record as 7.17%; in experiment [2], 8.08%; in experiment [3], -18.6%.

Consider `Cc1ccc(-n2ccn3c(=O)n(Cc4cccc(Cl)c4)nc3c2=O)cc1C`, for which the values for the Inhibition in experiment [1], in experiment [2] and in experiment [3] were 2.85%, 1.08% and -13.91%, respectively.

Take `COc1ccc(-n2ccn3c(=O)n(Cc4cc(C)ccc4C)nc3c2=O)cc1Cl`: the values for the Inhibition in experiment [1], in experiment [2] and in experiment [3] were 9.01%, 1.96% and -5.13%, respectively.

On to `COc1ccc(CNC(=O)Cn2nc3c(Sc4ccc(C)cc4C)nccn3c2=O)cc1`, for which the Inhibition in experiment [1] is 6.84%; in experiment [2], -0.37%; in experiment [3] it was -7.66%.

For `Cc1ccc(CNC(=O)Cn2nc3c(N4CCN(c5ccccc5C)CC4)nccn3c2=O)cc1`, the Inhibition in experiment [1] is given as 0.81%; in experiment [2], 26.17%; in experiment [3], -8.71%.

What is called Inhibition is the change of the read-out against control, counted positive when it falls.
